The record followed here is the supplement of paper PMC7411054.

Counter-ions that a name gives are not always drawn.

What all share (conditions): treatment time: 24 h
Assay [1] deals with A549-ACTB-RAB5A. In words: lowest phenotypically active concentration; higher = less potent. A digest of the protocol: (§1)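 The reporter lines, fifteen in total and built by gene editing in A549, HepG2 and WPMY1 cells, used BFP for segmentation alongside GFP and RFP/FusionRed markers. Each was treated at 0.3, 1, 3 or 9 µM for 24 h in four wells and then imaged live, with live-cell features normalised to solvent control wells. Deviation meant ≥3 of 4 wells beyond the 95th percentile of control Euclidean distances; reproducibility meant a median replicate Pearson correlation above the 95th percentile of non-replicates. Only conditions meeting both were scored as phenotypically active.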

For assay [2], the system named is A549-GM130-SQSTM1. Described as above. A digest of the protocol: as §1
Assay [3] concerns A549-TUBA1B-RELA. The assay is described as above. A digest of the protocol: as §1
For assay [4], the system named is WPMY1-GM130-SQSTM1. The description is as above. The method in brief: as §1
The subject of assay [5] is A549-ACTB-RAB5A. In words: phenotypically active (imaging signature differs from DMSO and reproducible) at any of 0.3-9 uM (binary (1 = active, 0 = inactive)); higher = active. The method in brief:
as §1

A further assay concerns A549-CANX-COX4. Described as above. The method in brief: as §1
Assay [6] relates to A549-GM130-SQSTM1. The assay is described as above. A digest of the protocol:
as §1

Another assay concerns A549-TP53BP1-CLTA. The description is as above. A digest of the protocol:
as §1

The test system of assay [7] is A549-TUBA1B-RELA. The assay is described as above. A digest of the protocol: as §1
Assay [8] deals with HepG2-ACTB-RAB5A. Described as above. A digest of the protocol:
as §1

In a further assay the test system is HepG2-CANX-COX4. The description is as above. A digest of the protocol: as §1
The next assay concerns HepG2-GM130-SQSTM1. Described as above. The method in brief:
as §1

Another assay relates to HepG2-TP53BP1-CLTA. The description is as above. A digest of the protocol:
as §1

The next assay relates to HepG2-TUBA1B-RELA. The description is as above. A digest of the protocol:
as §1

A further assay relates to WPMY1-ACTB-RAB5A. The description is as above. The method in brief: as §1
The subject of another assay is WPMY1-CANX-COX4. Described as above. A digest of the protocol: as §1
Assay [9] deals with WPMY1-GM130-SQSTM1. The assay is described as above. A digest of the protocol:
as §1

In a further assay the test system is WPMY1-TP53BP1-CLTA. The description is as above. A digest of the protocol:
as §1

The next assay has as its system WPMY1-TUBA1B-RELA. Described as above. A digest of the protocol: as §1
Assay [10] deals with HepG2-ACTB-RAB5A. The assay can be described thus: lowest phenotypically active concentration; higher = less potent. A digest of the protocol:
as §1

As to `CN1CCc2cccc3c2[C@H]1Cc1ccc(O)c(O)c1-3` [r(-)-apomorphine], the “lowest phenotypically active concentration” value is 9 µM in the assay on A549-ACTB-RAB5A [1], 9 µM in the assay with A549-GM130-SQSTM1 [2], 9 µM in the assay with A549-TUBA1B-RELA [3] and at most 0.3 µM in the assay with WPMY1-GM130-SQSTM1 [4]. The phenotypically active with A549-ACTB-RAB5A [5] is 1 (active); in the assay on A549-CANX-COX4, 1 (active); in the assay on A549-GM130-SQSTM1 [6], 1 (active); with A549-TP53BP1-CLTA, 1 (active); in the assay with A549-TUBA1B-RELA [7] it was 1 (active); in the assay on HepG2-ACTB-RAB5A [8], 0 (inactive). For the same compound, the phenotypically active was 0 (inactive) with HepG2-CANX-COX4; 0 (inactive) in the assay with HepG2-GM130-SQSTM1; 0 (inactive) in the assay on HepG2-TP53BP1-CLTA; 0 (inactive) in the assay on HepG2-TUBA1B-RELA; 1 (active) with WPMY1-ACTB-RAB5A; 1 (active) with WPMY1-CANX-COX4. Also, the phenotypically active is 1 (active) in the assay with WPMY1-GM130-SQSTM1 [9], 0 (inactive) in the assay with WPMY1-TP53BP1-CLTA and 1 (active) in the assay on WPMY1-TUBA1B-RELA.
For `CN(C)CC(=O)Nc1ccc2[nH]c(=O)c3ccccc3c2c1` [PJ 34 hydrochloride], the “lowest phenotypically active concentration” value in the assay on A549-ACTB-RAB5A [1], in the assay with A549-GM130-SQSTM1 [2], in the assay on A549-TUBA1B-RELA [3], in the assay with HepG2-ACTB-RAB5A [10] and in the assay on WPMY1-GM130-SQSTM1 [4] was 9 µM each time. The phenotypically active is 1 (active) in the assay with A549-ACTB-RAB5A [5]; 1 (active) with A549-CANX-COX4; 1 (active) in the assay on A549-GM130-SQSTM1 [6]; 0 (inactive) in the assay on A549-TP53BP1-CLTA; 1 (active) with A549-TUBA1B-RELA [7]; 1 (active) with HepG2-ACTB-RAB5A [8]. Also, the phenotypically active in the assay on HepG2-CANX-COX4, in the assay with HepG2-GM130-SQSTM1, with HepG2-TP53BP1-CLTA, in the assay on HepG2-TUBA1B-RELA, in the assay on WPMY1-ACTB-RAB5A and in the assay on WPMY1-CANX-COX4 was 1 (active) throughout. Moreover, the phenotypically active in the assay on WPMY1-GM130-SQSTM1 [9] was 1 (active); with WPMY1-TP53BP1-CLTA, 0 (inactive); in the assay on WPMY1-TUBA1B-RELA, 1 (active).
As to `C=C1C(=O)O[C@@H]2[C@H]3O[C@]3(C)CCC=C(C)CC[C@@H]12` [Parthenolide], the “lowest phenotypically active concentration” value with A549-ACTB-RAB5A [1], with A549-GM130-SQSTM1 [2], in the assay on A549-TUBA1B-RELA [3], in the assay with HepG2-ACTB-RAB5A [10] and in the assay on WPMY1-GM130-SQSTM1 [4] was 9 µM each time. The phenotypically active in the assay with A549-ACTB-RAB5A [5] is 1 (active); with A549-CANX-COX4, 1 (active); in the assay on A549-GM130-SQSTM1 [6], 1 (active); in the assay with A549-TP53BP1-CLTA, 0 (inactive); with A549-TUBA1B-RELA [7], 1 (active); with HepG2-ACTB-RAB5A [8], 1 (active). Moreover, the phenotypically active is 1 (active) in the assay on HepG2-CANX-COX4; 1 (active) with HepG2-GM130-SQSTM1; 0 (inactive) in the assay on HepG2-TP53BP1-CLTA; 0 (inactive) in the assay with HepG2-TUBA1B-RELA; 1 (active) in the assay with WPMY1-ACTB-RAB5A; 1 (active) with WPMY1-CANX-COX4. Moreover, the phenotypically active with WPMY1-GM130-SQSTM1 [9] was 1 (active); with WPMY1-TP53BP1-CLTA it was 0 (inactive); in the assay with WPMY1-TUBA1B-RELA it was 1 (active).
As for `C=C1CC[C@@H]2[C@](C)(CO)[C@H](O)CC[C@@]2(C)[C@@H]1C/C=C1/C(=O)OC[C@H]1O` [Andrographolide], the “lowest phenotypically active concentration” value in the assay on A549-ACTB-RAB5A [1] worked out at 9 µM; with A549-GM130-SQSTM1 [2] it was 3 µM; in the assay on A549-TUBA1B-RELA [3], 9 µM; with HepG2-ACTB-RAB5A [10], 3 µM; in the assay with WPMY1-GM130-SQSTM1 [4] it was 9 µM. Moreover, the phenotypically active with A549-ACTB-RAB5A [5] was 1 (active); in the assay on A549-CANX-COX4 it was 1 (active); in the assay on A549-GM130-SQSTM1 [6], 1 (active); in the assay on A549-TP53BP1-CLTA it was 0 (inactive); in the assay with A549-TUBA1B-RELA [7], 1 (active); in the assay on HepG2-ACTB-RAB5A [8] it was 1 (active). Also, the phenotypically active was 1 (active) with HepG2-CANX-COX4; 1 (active) with HepG2-GM130-SQSTM1; 1 (active) with HepG2-TP53BP1-CLTA; 1 (active) in the assay with HepG2-TUBA1B-RELA; 0 (inactive) in the assay on WPMY1-ACTB-RAB5A; 0 (inactive) with WPMY1-CANX-COX4. Moreover, the phenotypically active with WPMY1-GM130-SQSTM1 [9] was 1 (active); with WPMY1-TP53BP1-CLTA it was 0 (inactive); in the assay on WPMY1-TUBA1B-RELA it was 1 (active).
Regarding `Cn1cc(C2=C(c3ccc(Cl)cc3Cl)C(=O)NC2=O)c2ccccc21`, the “lowest phenotypically active concentration” value in the assay on A549-ACTB-RAB5A [1] was 1 µM; in the assay with A549-GM130-SQSTM1 [2], at most 0.3 µM; in the assay on A549-TUBA1B-RELA [3], 1 µM; in the assay with WPMY1-GM130-SQSTM1 [4], at most 0.3 µM. In addition, the phenotypically active in the assay on A549-ACTB-RAB5A [5] is 1 (active); with A549-CANX-COX4, 0 (inactive); with A549-GM130-SQSTM1 [6], 1 (active); in the assay with A549-TP53BP1-CLTA, 1 (active); with A549-TUBA1B-RELA [7] it was 1 (active); with HepG2-ACTB-RAB5A [8] it was 0 (inactive). Moreover, the phenotypically active with HepG2-CANX-COX4 was 0 (inactive); with HepG2-GM130-SQSTM1, 1 (active); with HepG2-TP53BP1-CLTA, 1 (active); in the assay on HepG2-TUBA1B-RELA it was 0 (inactive); in the assay on WPMY1-ACTB-RAB5A, 0 (inactive); with WPMY1-CANX-COX4 it was 1 (active). Moreover, the phenotypically active in the assay with WPMY1-GM130-SQSTM1 [9] was 1 (active); with WPMY1-TP53BP1-CLTA, 1 (active); in the assay with WPMY1-TUBA1B-RELA, 0 (inactive).
